Test results taken from PubChem BioAssay AID624330 (Southern Research Specialized Biocontainment Screening …, 2012).
The whole screen tested about 340,000 compounds, of which about 2,100 (0.62%) were called active.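 How the source made its calls: active means first-screen hits whose inhibition reached a set limit at any dose in the follow-up dose series; inconclusive means inhibition above the set first-screen limit but never retested; inactive means the rest.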 These entries were drawn from the full list. Potency and affinity values are given separately.

Each molecule was assayed against Rac GTPase-activating protein 1 (Homo sapiens) (UniProt Q9H0H5) (assay: MgcRacGAP GTPase-activating activity inhibitors, confirmation, biochemical, ADP Hunter fluorescence, primary and confirmatory (AID 624330;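 further: fluorescence reports GDP produced by GAP-driven GTP hydrolysis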)). Details: MgcRacGAP-stimulated Rac1 GTP hydrolysis, at 30 µM, hits give high values, GST-tagged Rac1 F28L mutant substrate.
Rac GTPase-activating protein 1 (Homo sapiens), sequence (Q9H0H5 whole entry, looked up): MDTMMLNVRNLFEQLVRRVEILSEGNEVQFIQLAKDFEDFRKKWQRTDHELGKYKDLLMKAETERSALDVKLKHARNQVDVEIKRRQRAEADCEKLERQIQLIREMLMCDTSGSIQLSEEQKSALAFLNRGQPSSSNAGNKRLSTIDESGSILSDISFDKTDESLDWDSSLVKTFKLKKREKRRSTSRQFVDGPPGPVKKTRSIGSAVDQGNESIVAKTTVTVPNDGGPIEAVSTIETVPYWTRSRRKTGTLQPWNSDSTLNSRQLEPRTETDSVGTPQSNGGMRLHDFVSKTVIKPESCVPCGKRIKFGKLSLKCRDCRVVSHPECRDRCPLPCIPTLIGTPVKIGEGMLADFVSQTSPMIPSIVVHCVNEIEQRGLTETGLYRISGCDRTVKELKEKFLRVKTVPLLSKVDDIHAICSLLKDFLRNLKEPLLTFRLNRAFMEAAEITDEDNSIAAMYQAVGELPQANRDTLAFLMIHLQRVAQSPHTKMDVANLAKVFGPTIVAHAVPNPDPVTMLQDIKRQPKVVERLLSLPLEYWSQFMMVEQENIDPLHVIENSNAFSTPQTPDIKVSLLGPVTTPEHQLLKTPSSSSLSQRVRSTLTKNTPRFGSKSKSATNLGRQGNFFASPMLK

inhibition, inactive:
Cc1ccccc1NC(=O)c1ccccc1NC(=O)c1ccco1 4.69%, Cn1cccc1C(=O)OCc1ccc(F)cc1 5.26%, COc1ccc(OC)c(/C=N\NC(=O)c2c(C)nc3cc(C)ccn23)c1 -1.68%, Cc1nc2ccccn2c1C(=O)N/N=C/c1ccc(F)cc1 6.23%, COc1ccc(/C=N/NC(=O)c2c(C)nc3ccccn23)cc1[N+](=O)[O-] 0.27%, Cc1ccn2c(C(=O)N/N=C/c3ccc(Cl)cc3)c(C)nc2c1 8.94%, CN(CC1CCOCC1)C(=O)CC1C(=O)NCCN1Cc1cccc(Oc2ccccc2)c1 (stereo unspecified) -8.59%, O=C(CSc1nnc(CNC(=O)c2c(F)cccc2F)o1)NCCc1ccccc1 6.85%, CCN1C(=O)[C@@H]2[C@H](C1=O)[C@@H]1C(=O)Nc3ccccc3C(=O)N1[C@@H]2c1ccc(OC)cc1 3.37%, O=C(Nc1ccccc1C(=O)NCCc1ccccc1)c1cnccn1 8.13%, N#Cc1cc(-c2ccccc2)cnc1Sc1ccccc1 -2.07%, CCN(CC)CCCNC(=O)Cc1c(C(=O)O)n(C)c2ccccc12 7.17%, CCN1CCN(CC(O)COC(c2ccccc2)c2ccccc2)CC1 (stereo unspecified) 0.21%, c1ccc(C(CN2CCOCC2)c2ccccc2)cc1 14.5%, CC(=O)c1ccc(N2CCN(CC(O)COC(c3ccccc3)c3ccccc3C)CC2)cc1 (stereo unspecified) 12.8%, OC(COC(c1ccccc1)c1ccccc1)CN1CCCCC1 (stereo unspecified) 6.55%, CCOC(=O)N1CCN(CC(c2ccccc2)c2ccccc2)CC1 20.9%, Cc1ccccc1C(OCC(O)CN1CCC(C(N)=O)CC1)c1ccccc1 (stereo unspecified) 6.34%, Cc1nnsc1C(=O)Nc1ccc(S(=O)(=O)N2CCCC(C)C2)cc1 (stereo unspecified) -21.6%, Cc1cc([N+](=O)[O-])nn1CC(=O)NCc1ccc(Cl)cc1 0.89%, COC(=O)Cc1c(OC)ccn(CCc2c[nH]c3ccccc23)c1=O 8.25%, CN1C(=O)C(C)(C)c2cc(S(=O)(=O)N3CCCC(C(=O)NCc4ccc(F)cc4)C3)ccc21 (stereo unspecified) 17.2%, CCC(CC)C(=O)Nc1ccc(C(=O)Nc2cc(C)on2)cc1 5%, COc1ccc(CNC(=O)C(=O)NCC2OCCCN2S(=O)(=O)c2cccs2)cc1 (stereo unspecified) 8.22%, N#CC1=C(N)OC(c2ccccc2)=C(C#N)C1c1ccc2c(c1)OCO2 (stereo unspecified) -0.39%, COc1cc(C2Nn3c(nnc3-c3ccccc3OC)S2)ccc1O (stereo unspecified) 3.42%, CC(C)Cc1ccc(C(=O)NCCOc2ccccc2)o1 5.6%, CNC(=O)c1c(NC(=O)c2ccc(S(=O)(=O)N3CC(C)OC(C)C3)cc2)sc2c1CCN(C(C)C)C2 (stereo unspecified) 11.2%, Cc1ccc(C(=O)NCC(=O)Nc2ncccc2C)s1 -8.48%, Cc1ccc(C(=O)Nc2ccncc2)cc1S(=O)(=O)N1CCOCC1 5.06%, CCOc1ccc(CCN2C(=S)N([C@@H](CC(C)C)CN3CCCC3CN3C(=S)NC[C@@H]3Cc3ccc(O)cc3)C[C@@H]2Cc2ccccc2)cc1 (stereo partly specified) -2.29%, C[C@H](CO)N1C[C@H](C)[C@@H](CN(C)C(=O)c2ccccc2)OCc2cnnn2CCCC1=O 16.3%, O=C(Nc1ccccc1O)c1ccc([N+](=O)[O-])cc1 6.91%, Oc1ccccc1N=Cc1ccc[nH]1 16.7%, O=C(CN1CCOCC1)Nc1ccc(-c2nc3ccccc3[nH]2)cc1 10.7%, CC(C)C[C@@H](C(=O)O)N(Cc1cccc(CN([C@@H](CC(C)C)C(=O)O)S(C)(=O)=O)c1)S(C)(=O)=O 9.29%, CC1=C(C(=O)Nc2ccccc2C)C2(CCCC2)C(C(N)=O)C(=O)N1 (stereo unspecified) -3.29%, CCOC(=O)c1cnc2c(-c3ccccc3)cnn2c1C 8.8%, CCNC(=O)CSC1=N/C(=C\c2ccc(O)c(OCC)c2)C(=O)N1c1ccc(OC(F)F)cc1 7.81%, NC(=O)CSC1=N/C(=C\c2ccco2)C(=O)N1c1ccc(OC(F)F)cc1 9.08%, CCC(C)[C@H](NC(=O)N1CCN(C)CC1)C(=O)OC (stereo partly specified) 3.84%, Cc1ccc(C(=O)Nc2cccc(Oc3ccccc3)c2)o1 1.9%, Cc1ccc2nc(Cc3ccc(N)cc3)[nH]c2c1 6.07%, Nc1ccc(C(=O)OCCCc2nc3cc4ccccc4cc3[nH]2)cc1 14.4%, c1ccc2[nH]c(CCCCc3nc4ccccc4[nH]3)nc2c1 7.39%, c1ccc(Cc2nc3ccccc3[nH]2)cc1 -0.91%, Nc1ccc(C(=O)OCCCc2nc3ccccc3[nH]2)cc1 10%, c1ccc2[nH]c(CCCc3nc4ccccc4[nH]3)nc2c1 -1.49%, CCOCCCN(C(=O)CCC(=O)Nc1cc(C)on1)C(C(=O)NC(C)(C)C)c1ccccc1Cl (stereo unspecified) 5.98%, COc1ccc(-c2c(NC(=O)CC(C)C)n(C)c3ccccc3c2=O)cc1OC 4.25%, Cn1c(COc2ccc([N+](=O)[O-])cc2)nnc1SCC(=O)NCC1CCCO1 (stereo unspecified) 5.87%, CCN(CC)CCCNc1nc2ccccc2[nH]1 7.22%, CCN(CC)CCCNc1nc(-c2ccccc2)nc2ccccc12 17.7%, CCCCCC(O)CCCC(=O)O (stereo unspecified) 7.64%, CCCCCCCCCCCCCCC(O)C[N+](C)(CCO)CCO (stereo unspecified) 20.8%, CCOc1ccc(-n2nc3c(SCCN4CCCC4)nnc(C)c3c2C)cc1 10.3%, Oc1ccccc1Cc1c(O)ccc2ccccc12 23.7%, c1ccc2c(c1)ccc1ccccc12 -3.62%, c1ccc2c(c1)Nc1cc3ccccc3cc1S2 14.6%, FC(F)(F)c1cnc2c(c1)Nc1ccccc1S2 10.2%, Clc1cc2c(nn1)Nc1ccccc1S2 6.5%, c1ccc2c(c1)Nc1nccnc1S2 28.4%, COc1ccc(N/C=C2/Sc3ccccc3NC2=O)cc1 17.3%, COc1ccc2c(c1)S(=O)(=O)c1ccccc1N2 11.9%, Cn1c(N)c(C(=O)CSc2nnc(C3CC3)n2Cc2ccccc2)c(=O)[nH]c1=O 2.66%, N#Cc1ccc(OCC(=O)N2CCN(S(=O)(=O)c3cccc(Cl)c3)CC2)cc1 -0.69%, COc1ccc(NC(=O)CN(C)C(=O)/C=C/c2cn(-c3ccccc3)nc2-c2ccc(C)cc2)cc1 9.39%, CCOC(=O)Cc1csc(NC(=O)c2csc(C)c2)n1 9.83%, CCOc1ccccc1OCCOCCN1CCN(Cc2ccccc2)CC1 26.4%, Cc1cc(OCCN2CCCC2)ccc1[N+](=O)[O-] 19.6%, O=C(c1ccccc1)c1ccc(OCCOCCN2CCN(Cc3ccccc3)CC2)cc1 25.1%, Cc1cc(OCCN2CCC(Cc3ccccc3)CC2)ccc1[N+](=O)[O-] 22%, COc1cccc(NS(=O)(=O)c2c(C)nc3sccn3c2=O)c1 4.23%, CCc1cc(C(=O)NCC(c2ccco2)N2CCCCC2)sc1C (stereo unspecified) 5.34%, Cc1cccc(C(=O)OCC(=O)N2CCCCCC2)c1C 2.72%, CCN(C[C@H]1N[C@@](Cc2ccccc2)(C(=O)OC)[C@H]2C(=O)N(Cc3ccccc3)C(=O)[C@@H]12)C(=O)Nc1ccc(C)cc1 4.71%, CCOC(=O)c1ccc(NC(=S)N2CCC(C(N)=O)(N3CCCCC3)CC2)cc1 -1.44%, CCN(CC)CCSc1nc(O)c(Cc2ccccc2)c(=O)n1-c1ccccc1 2.56%, Cc1ccccc1C(=O)NCC(=O)Nc1ccc(C)c(S(=O)(=O)N2CCCCCC2)c1 -0.01%, CN(C)S(=O)(=O)c1cc(NC(=O)CN2CCOCC2)ccc1Cl 2.76%, Cc1ccccc1NC(=O)C(=O)NCCCN1CCOCC1 4.72%, Cc1ccc(NC(=O)CCl)cc1S(=O)(=O)N1CCCCCC1 4.4%, Cc1ccc(C(=O)NCCCN2CCOCC2)cc1S(=O)(=O)N1CCCCC1 1.84%, CCN1CCN(CC(=O)Nc2ccc(Cl)c(S(=O)(=O)N(C)C)c2)CC1 28.1%, O=C(CNCCN1CCOCC1)Nc1ccccc1Sc1ccccc1 24.9%, Cc1ccc(NC(=O)CN2CCOCC2)cc1S(=O)(=O)N1CCCCC1 7.06%, CC(Oc1cccc(Cl)c1)C(=O)N1CCN(c2ncccn2)CC1 (stereo unspecified) 3.63%, O=C(Nc1ccccc1C(=O)O)c1cc(S(=O)(=O)N2CCOCC2)cs1 3.51%, Cc1ccc(/C=N/N2CCN(C3c4ccccc4-c4ccccc43)CC2)o1 8.36%, COc1ccc(N2CCN(C(=O)c3cc4c(s3)CCCCC4)CC2)cc1 14.7%, COCCn1c(SCC(=O)N2CCCCCC2)nnc1-c1ccco1 3.7%, CCC(CNC(=O)c1c(C)nn(-c2ccccc2)c1Cl)c1ccccc1 (stereo unspecified) -0.7%, Cc1ccc(S(=O)(=O)N2CCCCC2)cc1C(=O)N(C)CCOc1ccccc1 8.29%, O=C(Cn1cnc2c(nnn2-c2ccc(F)cc2)c1=O)NCC1CCCO1 (stereo unspecified) 8.9%, Cc1cc(C)n(CCc2nc3c4ccccc4n(CC#N)c(=O)n3n2)n1 3.22%, COc1cc(-c2csc(CCn3nc(C)cc3C)n2)cc(OC)c1OC 4.55%
